Compounds without any hit were thinned out: in the full panel of roughly 83,000, 20% have a hit.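 Treatment: one concentration, 48 hours, 96-well format. Scoring: percent growth, with anything below 10 considered active.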 A number with no mark means an inactive call. Activity calls are given as the source filed them.

Consider 15 compounds from PubChem BioAssay (NCI).

For the test, the system named is MDA-MB-468 breast. The test can be described thus: NCI-60 one-dose screen, 48 h (100 = growth as untreated, 0 = no growth, -100 = all killed). The settings on record: 10 µM unless noted.
In the case of `Cc1ccc(NC(=O)Nc2ccc(-c3cccnc3)cc2N2CCC(CO)CC2)cc1`, the growth is -16.6% (active).
With `Cc1ccc(Cc2c(C=O)nc(N)[nH]c2=O)c2ccccc12` the figure was 106%; with `COc1ccc(C2(O)CCCCC2)cc1`, 95.2%.
With `CC1Cc2c(Cl)ncnc2N(C)c2ccccc21` (stereo not given) the figure was -31.5% (active); with `O=C(O/C(=C/c1ccccc1)C(F)(F)F)c1ccccc1`, 109%; with `COc1ccc(NC(=O)c2sc3nc(-c4cnccn4)cc(-c4cccs4)c3c2N)cc1`, 89%.
Regarding `COc1ccc(F)c(F)c1C(=O)c1cnc(NC2CCN(S(C)(=O)=O)CC2)nc1N`, the growth is -59.4% (active).
With `Oc1[nH]c2ccc(Cl)cc2c1N=Nc1nc(N=Nc2c(O)[nH]c3ccc(Cl)cc23)nc(N2CCCCC2)n1` the figure was 18.1%; with `O=C1c2c(c(=O)[nH]c3ccccc23)CCN1Cc1ccccc1`, 101%.
For the compound `O=C(NCCc1ccccn1)OCc1nc2nc(Cl)nc(N3CCOCC3)c2[nH]1`, the growth was 24.9%.
Regarding `CCCCCC/C=C\CCCCCCCCCc1cc(O)cc(OC)c1O`, the growth was -54.1% (active).
The figure for `COc1c(B(O)O)cc(C)cc1-c1nc2ccc3[nH]ncc3c2c2c1CCCC2` is 28.2%.
With `CC1=Nc2cnc(Nc3ccc(N4CCCCC4)cc3)nc2Nc2ccccc21` the figure was 54.9%; with `O=[N+]([O-])c1ccc(Nc2nc(NCCN3CCOCC3)ncc2[N+](=O)[O-])cc1`, 70.8%.
The figure for `COc1cc2c(c(OC)c1OC)CCC(c1cccc(C(=O)Nc3ccc([N+](=O)[O-])cc3)c1)O2` (stereo not given) is 38.2%.
